# Results reported in PubChem BioAssay AID1671202 (University of Kansas High Throughput Screening Laboratory, 2021).
# Several values for one entry are separate records, joined by “and”; a condition that tells them apart may be missing. Equal values may be shown once. In all, about 190,000 compounds went through this assay and about 6,900 (3.6%) were called active. Cut-off read from the data, not from the text of the source: active = inhibition above about 50%; inactive = the rest. Shown is part of a subset that was picked to be rich in actives. Where a structure was tested more than once in an assay, its records may differ in their call.
# Target: Huntingtin (Homo sapiens) (UniProt P42858)
# Experiment: mutant huntingtin-calmodulin interaction inhibitors – biochemical, AlphaScreen, primary screen (AID 1671202);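 note: 0% = both proteins with DMSO and 100% = one protein alone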
# Details: AlphaScreen His-mHTT/GST-CaM binding, luminescence; at 15 µM, stronger effect = higher value
# Sequence of Huntingtin (Homo sapiens) (P42858 whole entry, looked up, stated change not applied): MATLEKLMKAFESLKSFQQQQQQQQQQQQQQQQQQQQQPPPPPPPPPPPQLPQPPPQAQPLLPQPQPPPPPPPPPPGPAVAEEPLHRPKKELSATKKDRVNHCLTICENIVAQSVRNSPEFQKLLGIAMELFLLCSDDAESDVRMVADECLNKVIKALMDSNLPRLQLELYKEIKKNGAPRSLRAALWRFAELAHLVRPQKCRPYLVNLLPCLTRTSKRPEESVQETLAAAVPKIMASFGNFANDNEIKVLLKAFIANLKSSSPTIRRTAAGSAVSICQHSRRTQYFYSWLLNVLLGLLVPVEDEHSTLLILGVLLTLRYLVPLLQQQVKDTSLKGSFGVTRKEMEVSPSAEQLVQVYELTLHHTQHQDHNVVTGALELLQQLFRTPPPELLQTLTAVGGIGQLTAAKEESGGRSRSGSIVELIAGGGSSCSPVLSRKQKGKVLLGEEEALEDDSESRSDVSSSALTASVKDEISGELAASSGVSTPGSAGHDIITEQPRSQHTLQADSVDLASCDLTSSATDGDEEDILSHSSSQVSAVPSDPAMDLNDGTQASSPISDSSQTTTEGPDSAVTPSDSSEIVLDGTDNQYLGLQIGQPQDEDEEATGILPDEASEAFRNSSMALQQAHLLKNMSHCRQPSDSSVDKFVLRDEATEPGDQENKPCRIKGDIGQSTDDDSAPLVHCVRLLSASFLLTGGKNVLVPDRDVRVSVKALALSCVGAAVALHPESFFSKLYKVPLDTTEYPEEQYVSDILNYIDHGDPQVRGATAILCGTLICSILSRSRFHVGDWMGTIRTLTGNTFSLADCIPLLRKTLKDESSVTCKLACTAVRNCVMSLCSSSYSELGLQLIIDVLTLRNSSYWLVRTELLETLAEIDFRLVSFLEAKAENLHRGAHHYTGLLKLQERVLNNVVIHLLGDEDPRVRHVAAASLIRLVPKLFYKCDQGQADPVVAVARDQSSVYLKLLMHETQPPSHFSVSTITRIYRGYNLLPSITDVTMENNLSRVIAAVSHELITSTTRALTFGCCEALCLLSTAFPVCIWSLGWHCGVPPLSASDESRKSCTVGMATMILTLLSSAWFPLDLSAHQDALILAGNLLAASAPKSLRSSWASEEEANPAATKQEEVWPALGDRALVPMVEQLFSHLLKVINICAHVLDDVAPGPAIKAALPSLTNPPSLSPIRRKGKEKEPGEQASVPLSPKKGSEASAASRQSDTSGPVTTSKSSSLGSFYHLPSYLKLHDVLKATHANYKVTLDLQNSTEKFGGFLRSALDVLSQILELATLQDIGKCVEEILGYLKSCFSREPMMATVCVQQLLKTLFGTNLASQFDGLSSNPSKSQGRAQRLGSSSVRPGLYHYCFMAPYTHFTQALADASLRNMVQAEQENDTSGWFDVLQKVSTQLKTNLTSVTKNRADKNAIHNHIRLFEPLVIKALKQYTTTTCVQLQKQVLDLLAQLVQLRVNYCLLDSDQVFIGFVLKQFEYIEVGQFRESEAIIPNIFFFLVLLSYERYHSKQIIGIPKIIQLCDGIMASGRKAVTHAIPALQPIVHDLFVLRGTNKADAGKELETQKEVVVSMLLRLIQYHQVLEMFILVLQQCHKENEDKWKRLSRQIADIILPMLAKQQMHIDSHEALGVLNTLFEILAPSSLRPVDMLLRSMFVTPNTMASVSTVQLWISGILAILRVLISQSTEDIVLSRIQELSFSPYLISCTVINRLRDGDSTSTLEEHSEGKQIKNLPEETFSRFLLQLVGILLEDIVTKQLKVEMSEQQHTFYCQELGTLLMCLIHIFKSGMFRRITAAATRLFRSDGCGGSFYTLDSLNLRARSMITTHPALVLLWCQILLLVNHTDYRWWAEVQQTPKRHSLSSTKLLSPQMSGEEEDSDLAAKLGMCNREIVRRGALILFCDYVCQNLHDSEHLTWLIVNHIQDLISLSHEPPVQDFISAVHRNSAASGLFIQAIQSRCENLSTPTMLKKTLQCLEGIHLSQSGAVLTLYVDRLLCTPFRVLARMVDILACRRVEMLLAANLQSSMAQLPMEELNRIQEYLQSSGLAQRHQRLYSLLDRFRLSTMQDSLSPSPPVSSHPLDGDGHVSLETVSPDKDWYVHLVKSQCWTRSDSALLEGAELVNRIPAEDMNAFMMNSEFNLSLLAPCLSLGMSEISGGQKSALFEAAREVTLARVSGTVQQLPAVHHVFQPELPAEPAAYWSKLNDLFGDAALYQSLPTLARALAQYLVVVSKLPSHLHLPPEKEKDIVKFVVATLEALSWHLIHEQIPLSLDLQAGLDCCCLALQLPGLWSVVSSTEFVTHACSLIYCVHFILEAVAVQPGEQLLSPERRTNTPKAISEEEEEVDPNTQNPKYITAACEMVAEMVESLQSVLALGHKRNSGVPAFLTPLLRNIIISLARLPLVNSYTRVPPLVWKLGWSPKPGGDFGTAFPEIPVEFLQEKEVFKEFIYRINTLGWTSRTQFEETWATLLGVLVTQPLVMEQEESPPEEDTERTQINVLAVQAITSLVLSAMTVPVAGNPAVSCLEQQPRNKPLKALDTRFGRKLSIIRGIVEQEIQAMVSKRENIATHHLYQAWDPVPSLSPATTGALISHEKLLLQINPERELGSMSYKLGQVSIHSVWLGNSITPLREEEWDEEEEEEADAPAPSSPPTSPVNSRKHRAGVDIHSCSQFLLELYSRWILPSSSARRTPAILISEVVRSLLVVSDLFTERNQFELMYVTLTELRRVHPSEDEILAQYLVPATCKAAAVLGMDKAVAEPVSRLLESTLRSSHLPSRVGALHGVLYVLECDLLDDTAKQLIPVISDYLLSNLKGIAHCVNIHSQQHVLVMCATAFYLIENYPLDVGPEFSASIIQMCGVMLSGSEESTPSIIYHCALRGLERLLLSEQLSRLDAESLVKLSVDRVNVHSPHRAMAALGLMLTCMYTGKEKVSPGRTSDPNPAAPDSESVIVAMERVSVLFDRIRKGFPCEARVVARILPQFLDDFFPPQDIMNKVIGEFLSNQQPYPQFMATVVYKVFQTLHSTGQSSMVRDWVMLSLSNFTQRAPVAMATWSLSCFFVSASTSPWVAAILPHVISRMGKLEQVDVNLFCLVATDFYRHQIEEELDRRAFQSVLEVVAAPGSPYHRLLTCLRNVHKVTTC
row,SMILES,inhibition
1,CC(Oc1ccc(Cl)cc1)C(=O)N1CCn2c(nnc2C(C)C)C1 (stereo unspecified),2.1% (inactive)
2,Cc1cc(C)nc(SCC(=O)c2ccc(Cl)cc2)n1,1.3% (inactive)
3,Cc1cc(Nc2ccccc2)nc(N)n1,0.7% (inactive)
4,COc1ccc(C2=N/C(=C/c3ccc4c(c3)OCO4)C(=O)O2)c(Br)c1,3% (inactive)
5,Cc1cc(NN)nc(-c2ccccc2O)n1,53.5% (active)
6,CS(=O)(=O)c1ccc2nc(NC(=O)/C=C/c3ccccc3)sc2c1,76% (active)
7,COc1ccc(CN2CCc3nc(N4CCCC4)ncc3C2)cc1OC,42.3% (inactive)
8,Cc1ccc(C2Oc3ccccc3C3CC(c4cccs4)=NN32)o1 (stereo unspecified),63% (active)
9,Cc1ccc(S(=O)(=O)NCC2CCN(C(=O)Oc3ccccc3)CC2)s1,-6.7% (inactive)
10,COc1ccc(OC)c(CN2CCc3nc(N4CCOCC4)ncc3C2)c1,13.8% (inactive)
11,c1ccc(Nc2nc(-c3ccncc3)cs2)nc1,18% (inactive)
12,c1ccc(-n2ncc(-c3nn[nH]n3)n2)cc1,59% (active) and -6.45% (inactive)
13,COc1ccc(OC)c(Nc2ncc3c(n2)CCN(Cc2ccccc2)C3)c1,10.5% (inactive)
14,Cc1cc2c(N3CCC(C(=O)Nc4cccc(C(F)(F)F)c4)CC3)nccc2s1,80.9% (active)
15,CCN(CC)C(=O)CC(c1ccc2c(c1)OCO2)c1c(OC)cc(OC)c2c(-c3ccccc3)cc(=O)oc12 (stereo unspecified),74.9% (active)
16,CC1=C(C(=O)Nc2ccc(Br)cn2)C(c2cccnc2)C2=C(CCCC2=O)N1 (stereo unspecified),1% (inactive)
17,CCOC(=O)N1CCN(C(=O)C2CC(c3ccc(F)cc3)=NO2)CC1 (stereo unspecified),100% (active)
18,NC(=O)c1ccc2[nH]c3c(c2c1)CCCC3,12.3% (inactive)
19,CCOc1ccc(CC(=O)N2CCCC3(C2)Nc2cccnc2NC3=NC2CCCC2)cc1 (stereo unspecified),11.4% (inactive)
20,CCN(CC)C(=NS(=O)(=O)c1ccccc1)c1ccc(Cl)cc1,-3% (inactive)
21,CCOC(=O)C1CCN(C(=O)C2CCc3sc(C(=O)N4CCCCC4)cc3C2)CC1 (stereo unspecified),4.24% (inactive)

row,SMILES,inhibition
1,O=S(=O)(c1ccc(Cl)cc1)N1CCSC1c1ccccc1Cl (stereo unspecified),-18% (inactive)
2,Cc1cc(C(=O)NCCCn2ccnc2)ccc1[N+](=O)[O-],-2.3% (inactive)
3,O=C(c1cccs1)N1CC(c2nc(-c3ncccn3)no2)C1,-5.2% (inactive)
4,OC(COc1ccccc1Br)CN1CCN(Cc2ccccc2)CC1 (stereo unspecified),-4% (inactive)
5,CC(C)n1c(C2CCN(C(=O)C3(c4ccccc4)CC3)C2)nc2ccncc21 (stereo unspecified),1.58% (inactive)
6,O=C(CC1CCCCC1)N1CCCC(COc2ccc(C(=O)N3CCCCC3)cc2)C1 (stereo unspecified),13.4% (inactive)
7,CCOC(=O)C1CCc2sc(NC(=O)C3COCC(=O)N3Cc3ccccc3)nc21 (stereo unspecified),64.1% (active)
8,Cc1cccc(-n2nc3c(c2NC(=O)c2c(F)cccc2F)CSC3)c1C,5% (inactive)
9,CCOc1ccc(CN2CCCC2c2c(C)noc2CC)cc1 (stereo unspecified),-51.7% (inactive)
10,O=C(C1CC1)N1N=C(c2ccc(Br)cc2)CC1(O)C(F)(F)F (stereo unspecified),-4% (inactive)
11,CN1CCCc2cc(C(CNC(=O)c3ccccc3Cl)N3CCOCC3)ccc21 (stereo unspecified),19.8% (inactive)
12,O=C(c1ccc(F)c(F)c1)N1CCc2[nH]cnc2C1c1ccccc1 (stereo unspecified),17.4% (inactive)
13,CCCc1cc(=O)[nH]c(SCC(=O)Nc2cc(C(F)(F)F)ccc2Cl)n1,-6.6% (inactive)
14,CCOC(=O)C(C)Oc1ccc2c(c1)OC(=Cc1ccc(OC)cc1)C2=O (stereo unspecified),-21.4% (inactive)
15,COc1ccccc1CC(=O)N1CCc2c(nc3cc(-c4ccccc4Cl)[nH]n3c2=O)C1,53% (active)
16,Cn1cc(C(NS(=O)(=O)c2ccc(Cl)cc2)C(Cl)(Cl)Cl)c2ccccc21 (stereo unspecified),77% (active)
17,COc1ccc(NC(=O)N2CCC(CCOc3ccccc3)CC2)cc1,3.99% (inactive)
18,CCNC(=O)C1Cc2ccc(OC)cc2N2CCN(Cc3ccc(Cl)cc3)CC12 (stereo unspecified),93.9% (active)
19,OCCCc1nc2n(n1)C(c1ccco1)C=C(c1ccc(Br)cc1)N2 (stereo unspecified),34% (inactive)
20,O=C(NCc1ccc(Cl)cc1)C1CCN(c2nccn3nc(-c4ccccc4)cc23)CC1,52% (active)
21,CC(C)Oc1ccccc1OCCNCc1ccco1,-1.4% (inactive)

row,SMILES,inhibition
1,O=C(CCC(=O)N1CC2CCCN2c2ccccc21)NCCCN1CCCC1 (stereo unspecified),71.5% (active)
2,O=C(c1cccnc1)N1CCCC1c1nc(-c2cccc(C(F)(F)F)c2)no1 (stereo unspecified),27.6% (inactive)
3,Cn1nc(COc2ccc(F)cc2)c2c1CCN(C(=O)Nc1ccc(F)cc1)C2,80% (active)
4,O=C(Nc1cc([N+](=O)[O-])ccc1Cl)c1ncn[nH]1,4% (inactive)
5,O=C(Cc1ccc(F)cc1Cl)N1CCCC1c1cccc(F)c1 (stereo unspecified),-1.36% (inactive)
6,O=C1Nc2ccccc2Oc2cc([N+](=O)[O-])cc(Oc3ccccc3Br)c21,32% (inactive)
7,CCCN1CCN(c2ncnc3c2nc2n3CCCC2)CC1,-1.5% (inactive)
8,Cc1ccc(S(=O)(=O)Nc2ccccc2C(=O)NN)cc1,5.3% (inactive)
9,CCc1ccc(S(=O)(=O)N=C2C=C(Br)C(=O)c3ccccc32)cc1,38% (inactive)
10,CCCN1CCn2cc(C(=O)NCc3cccc(OC)c3)nc2C1,4.35% (inactive)
11,CCCCS(=O)(=O)N1CCc2c(nc3cc(-c4ccccc4Cl)[nH]n3c2=O)C1,21.9% (inactive)
12,CCCCN(CC)S(=O)(=O)c1ccc(Cl)cc1,-36.2% (inactive)
13,COc1ccc(NC(=O)N2CCc3[nH]cnc3C2c2ccccc2)cc1OC (stereo unspecified),3.67% (inactive)
14,O=S(=O)(c1cccs1)N(c1ccccc1)C(F)F,-18.8% (inactive)
15,O=c1c(-c2ccc3c(c2)OCCO3)c(C(F)(F)F)oc2cc(O)cc(O)c12,54.5% (active)
16,CCN1c2ccc(C)cc2C(=O)NC12CCN(C(=O)c1cccc(C)c1)CC2,-2.5% (inactive)
17,Cc1[nH]c2ccccc2c1C(NS(=O)(=O)c1ccccc1)C(Cl)(Cl)Cl (stereo unspecified),30% (inactive)
18,Cc1nc(NC(=O)c2ccoc2C)sc1C,10% (inactive)
19,Cc1ccc(-c2csc(NC(=O)c3ccc([N+](=O)[O-])cc3)n2)c(C)c1,10.4% (inactive)
